Screens (PubChem)
ATXN2 expr inh – ATXN2 expression inhibition; HEK-293 ATXN2-luciferase reporter, luminescence, 24 h; AID 1745845; actives 0.72% (n = 360,000); Potency, µM (doses to about 57 µM), for the others: at the top dose activity change, negative = inhibition, actives largely listed as inhibitors; further: on the % scale 0 is the no-effect control and ±100 the full control effect; nearly all actives have a fitted effect of over 55% in size
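ATXN2-luciferase reporter cells (luciferase flanked by upstream and downstream ATXN2 gene portions) were treated 24 h at 37 °C with compounds at up to 57 uM. SteadyGlo luminescence gave expression; GF-AFC fluorescence gave viability.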
HepG2 viability – counter-screen for TGF-b inhibitors: cytotoxicity in HepG2 cells | actives 0.76% (n = 410,000) | Potency, µM (highest dose often 46.1 µM), inactives show at the top dose activity change, negative = cytotoxicity, usual class: cytotoxic | AID 588856 | HepG2 CAGA-GFP viability, ATP luminescence, 18 h
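CellTiter-Glo luminescence gave cytotoxicity after 18 hours at 37 degrees C. The cells were HepG2 CAGA-GFP in 1% FBS DMEM, stimulated with 500 pg/mL TGF-beta after compound addition. %Activity was normalised to no-cell wells (complete cell-killing) and DMSO (no toxicity), and curves were fitted and classified.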
TGFb SMAD3 inh – blocks TGF-b signaling; HepG2 CAGA-GFP TGF-b/SMAD3 reporter, GFP fluorescence, 18 h; TGF-beta stimulated, 500 pg/mL final; AID 588855; Potency, µM (doses to about 46.1 µM), for inactives: at the top dose activity, negative = inhibition, hits mostly inhibitors; actives 1.2% (n = 410,000); further: on the % scale 0 is the no-effect control and ±100 the full control effect; nearly all actives have a fitted effect of over 65% in size
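Inhibition was scored as loss of TGF-beta-induced (500 pg/mL final, 18 hours, 37 degrees C) GFP in HEPG2 cells carrying a CAGA-GFP reporter, in DMEM with 1% FBS. Well GFP was summed per cell; Activity was normalised to unstimulated and stimulated DMSO wells, then concentration-response fitting.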
DT40 TDP1 no CPT – qHTS for Inhibitors of human tyrosyl-DNA phosphodiesterase 1 (TDP1): qHTS in cells in absence of CPT; DT40 Tdp1-/- hTDP1 cells, no CPT, ATP luminescence, 48 h; Potency, µM (doses to about 46.2 µM), without a hit: at the top dose activity change, negative = growth inhibition, actives largely listed as inhibitors; actives 15% (n = 420,000); AID 686978, 2013; further: on the % scale 0 is the no-effect control and ±100 the full control effect; nearly all actives have a fitted effect of over 55% in size
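Stably hTDP1-transfected Tdp1-null chicken DT40 cells were treated with library compounds minus camptothecin and grown for at least 48 hr at 37 °C, after which cellular ATP was quantified by luminescence.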
S2 tox – cell viability loss in ATXN counter-screen; actives 0.49% (n = 400,000); Potency, µM (top dose mostly 56.7 µM), actives largely listed as cytotoxic; S2 cells (HEK-293 line with an ATXN2-luciferase reporter) viability, CellTiter-Fluor protease fluorescence, 24 h; further: nearly all actives have a fitted effect of over 40% in size
DT40 TDP1 CPT – DT40-hTDP1 cell growth loss with CPT. chicken DT40 Tdp1-/-;hTDP1 cells + 20 nM CPT, ATP luminescence, 48 h. Potency, µM (series often up to 46.2 µM), without a hit: top-dose activity change, negative = growth inhibition, hits mostly inhibitors. actives 12% (n = 420,000). AID 686979; further: on the % scale 0 is the no-effect control and ±100 the full control effect; nearly all actives have a fitted effect of over 55% in size
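Chicken DT40 Tdp1-/- cells complemented with human TDP1, 400 cells/well, exposed to compounds plus 20 nM camptothecin for at least 48 h at 37 C; viability read as ATP content by CellTiter-Glo luminescence.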
An asterisk follows results filed as active; [ ] = another dose, or the depositor's remark. In the library only some 17% were active in any assay of this set; here they are far more common. The call rests on the fitted dose curve; in most records, active means well fitted curve in the direction sought with a large enough effect; inconclusive means small, poorly fitted or top-dose-only effect, or another doubt; inactive means no such curve, though single readings can be large; an effect the other way counts as inactive or inconclusive. Potency means the concentration at half of the fitted maximal effect.

What do the screens show for `COC(=O)OCC12CCC(O1)C1(C)C(=O)OCC21` (configuration not stated)?
ATXN2 expr inh: 1.1%; HepG2 viability: -19.7%; TGFb SMAD3 inh: -29.6%; DT40 TDP1 no CPT: 29.1µM*; S2 tox: inactive; DT40 TDP1 CPT: inconclusive

How did COc1cccc2c1C(=O)c1c(O)c3c(c(O)c1C2=O)C[C@@](O)(C(=O)CO)C[C@@H]3O[C@H]1C[C@H](N)[C@H](O[C@@H]2CCCCO2)[C@H](C)O1 do in these assays?
ATXN2 expr inh: 0.398µM*; DT40 TDP1 no CPT: 0.335µM*; S2 tox: 15.8µM*; DT40 TDP1 CPT: 0.188µM*

Results for COc1ccccc1N1CCN(C(=O)CCCn2c(=S)[nH]c3ccccc3c2=O)CC1 ?
HepG2 viability: -2.4%; TGFb SMAD3 inh: -2.6%; DT40 TDP1 no CPT: 5.17µM*; S2 tox: inconclusive; DT40 TDP1 CPT: 8.2µM*

Results for CC[C@]1(O)CC[C@H]2[C@@H]3CCC4=CCCC[C@@H]4[C@H]3CC[C@@]21C ?
ATXN2 expr inh: -23.3%; DT40 TDP1 no CPT: 5.31µM*; S2 tox: inconclusive; DT40 TDP1 CPT: 7.5µM*

Results for CCCCn1c(=O)c(C(=O)Nc2ccccc2)c(O)c2ccccc21 ?
ATXN2 expr inh: 13.1%; HepG2 viability: -9.2%; TGFb SMAD3 inh: 22.0%; DT40 TDP1 no CPT: 4.11µM*; S2 tox: inactive; DT40 TDP1 CPT: 3.66µM*

Results for O=C(CSc1ccccn1)Nc1cccc2ccccc12 ?
ATXN2 expr inh: 1.4%; HepG2 viability: -9.4%; TGFb SMAD3 inh: 15.5%; DT40 TDP1 no CPT: 2.4%; S2 tox: inconclusive; DT40 TDP1 CPT: -3.3%

How did CN[C@@H](C)Cc1ccccc1 do in these assays?
DT40 TDP1 no CPT: -10.6%[92.5 µM]; S2 tox: inactive; DT40 TDP1 CPT: -3.1%[92.5 µM]

Results for COc1cc(C(=S)N2CCOCC2)cc(OC)c1OC(=O)Cc1ccccc1 ?
ATXN2 expr inh: -15.9%; HepG2 viability: -2.0%; TGFb SMAD3 inh: -11.4%; DT40 TDP1 no CPT: -1.7%; S2 tox: inconclusive; DT40 TDP1 CPT: -11.8%

Results for CCCCCn1c(=O)c(C(=O)Nc2ccccc2S(N)(=O)=O)c(O)c2ccccc21 ?
ATXN2 expr inh: inconclusive; HepG2 viability: -16.1%; TGFb SMAD3 inh: inconclusive; DT40 TDP1 no CPT: 4.61µM*; S2 tox: inactive; DT40 TDP1 CPT: 6.51µM*

Results for CC(C)(c1ccc(OCC2CO2)cc1)c1ccc(OCC2CO2)cc1 (configuration not stated) ?
DT40 TDP1 no CPT: 6.51µM*; DT40 TDP1 CPT: 6.51µM*

How did CCC(=O)OC1CCC2C3CCC4CC(=O)C=CC4(C)C3CCC12C (configuration not stated) do in these assays?
ATXN2 expr inh: -3.6%; HepG2 viability: 5.9%; TGFb SMAD3 inh: 25.4%; DT40 TDP1 no CPT: 20.6µM*; S2 tox: inactive; DT40 TDP1 CPT: -71.0%

How did Cc1ccc[n+](CC(O)Cn2c3ccccc3c3ccccc32)c1 (configuration not stated) do in these assays?
ATXN2 expr inh: -7.5%; HepG2 viability: -15.8%; TGFb SMAD3 inh: -39.4%; DT40 TDP1 no CPT: -12.9%; S2 tox: inactive; DT40 TDP1 CPT: -29.2%

Results for CC(C)(C)OC(=O)NCc1ccc(CNC(=O)c2[nH]cnc2C(=O)Nc2ccccc2F)cc1 ?
ATXN2 expr inh: inconclusive; HepG2 viability: -36.4%; TGFb SMAD3 inh: -19.4%; DT40 TDP1 no CPT: 7.31µM*; S2 tox: inconclusive; DT40 TDP1 CPT: 13µM*

Results for COc1ccccc1N1CCN(Cc2ccccc2)CC1 ?
HepG2 viability: -3.6%; TGFb SMAD3 inh: 11.7%; DT40 TDP1 no CPT: -24.6%; S2 tox: inactive; DT40 TDP1 CPT: -0.7%

Results for COc1ccc(NC(=O)c2cn(CCC#N)nc2-c2cccc(Br)c2)cc1 ?
HepG2 viability: -1.9%; TGFb SMAD3 inh: -7.8%; DT40 TDP1 no CPT: -28.4%; S2 tox: inactive; DT40 TDP1 CPT: -12.1%

How did CN1CCN(Cc2nc3ccccc3c(=O)[nH]2)CC1 do in these assays?
ATXN2 expr inh: 3.4%; HepG2 viability: -11.1%; TGFb SMAD3 inh: 19.8%; DT40 TDP1 no CPT: -7.5%; S2 tox: inactive; DT40 TDP1 CPT: -27.7%

What do the screens show for `COc1ccc2c(c1O)-c1c(OC)c(OC)cc3c1[C@@H](C2)N(C)CC3`?
DT40 TDP1 no CPT: -4.4%; DT40 TDP1 CPT: -17.1%

What do the screens show for `Cc1c(P(=S)(c2ccccc2)c2ccccc2)[n+]2ccccc2n1C/C=C/c1ccccc1`?
ATXN2 expr inh: inconclusive; HepG2 viability: 20µM*; TGFb SMAD3 inh: inconclusive; S2 tox: 14.1µM*

Results for O=C(CN1CCN(C(=O)CNC(=O)c2ccc(-c3ccccc3)cc2)CC1)Nc1ccccc1Cl ?
HepG2 viability: -25.6%; TGFb SMAD3 inh: -9.4%; DT40 TDP1 no CPT: 13µM*; S2 tox: inconclusive; DT40 TDP1 CPT: 13µM*

How did Cc1ccc2nc(-c3ccncc3)cc(C(=O)N3CCC4(CC3)OCCO4)c2c1 do in these assays?
ATXN2 expr inh: 4.2%; HepG2 viability: -7.6%; TGFb SMAD3 inh: inconclusive; DT40 TDP1 no CPT: inconclusive; S2 tox: inactive; DT40 TDP1 CPT: -20.5%

How did CCCCC[C@H]1CCCCC[C@H](O)C[C@@H](O)[C@H](O)/C=C/C(=O)O1 do in these assays?
ATXN2 expr inh: -22.7%; DT40 TDP1 no CPT: inconclusive; S2 tox: inactive; DT40 TDP1 CPT: inconclusive

How did CN1C(=O)c2ccccc2Sc2ccc(NC(=O)c3ccc(C(F)(F)F)cc3)cc21 do in these assays?
ATXN2 expr inh: inconclusive; HepG2 viability: -5.1%; TGFb SMAD3 inh: -0.5%; DT40 TDP1 no CPT: 2.91µM*; S2 tox: inconclusive; DT40 TDP1 CPT: 4.61µM*

How did C=C[C@@]12CN(C)[C@H]3[C@H]1[C@@]1(C(=O)Nc4ccccc41)C1CC2[C@@H]3CO1 do in these assays?
ATXN2 expr inh: 1.2%; HepG2 viability: -18.4%; TGFb SMAD3 inh: 8.5%; DT40 TDP1 no CPT: 15.1%; S2 tox: inactive; DT40 TDP1 CPT: 4.4%

Results for C=C1C/C(=C\C)C(=O)O[C@@H]2CCN3CC=C(COC(=O)[C@@]1(C)O)[C@H]23 ?
S2 tox: inactive

Results for Cc1ccc(C(=O)N[C@@H](C)CN2C3=NC[C@@H](Cc4ccccc4)N3C[C@H]2Cc2ccc(O)cc2)cc1Br ?
ATXN2 expr inh: inconclusive; HepG2 viability: -103.1%; TGFb SMAD3 inh: inconclusive; DT40 TDP1 no CPT: 7.31µM*; S2 tox: 25.1µM*; DT40 TDP1 CPT: 6.51µM*
